Test results reported in publication PMC9838217, “Structure of SALL4 zinc finger domain reveals link between AT-rich DNA binding and Okihiro syndrome”.
Positions count from the first letter of the chain named.

What follows are sequences tested against T1, SALL4 ZFC4 WT (HT-SELEX) (Mus musculus, UniProt Q8BX22 870-940) (assay: HT-SELEX; high values mean tight binding). Conditions: protein: recombinant; vector His6-GST; dsDNA, one strand shown.
T1 sequence: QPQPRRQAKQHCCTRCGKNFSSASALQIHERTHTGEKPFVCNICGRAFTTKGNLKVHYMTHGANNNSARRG
In short: (§1)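 Recombinant mouse SALL4 zinc finger cluster 4 (residues 870–940, 1 µg), purified, was mixed with library DNA (1.5 µg in the first cycle, 200 ng thereafter) in 100 µl of buffer containing 10 mM Tris–HCl pH 7.5, 50 mM NaCl, poly(dI-dC) and DTT, and left for 10 min at room temperature. Complexes were captured on Ni2+ beads, washed, amplified by PCR and reselected for up to 6 cycles in triplicate, after which MiSeq sequencing and a 6-mer scan followed. Binding signal is the read fraction of each canonical k-mer, given as fold change relative to the starting random library.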

Row | Sequence | binding signal [fold-change vs cycle 0]
1 | AACGTG | 0.697 ± 0.0529
2 | CTTAAA | 1.73 ± 0.0848
3 | AGCCAA | 0.49 ± 0.0194
4 | ATTGGG | 0.725 ± 0.0369
5 | AATGCG | 0.428 ± 0.0345
6 | AACGAA | 1.15 ± 0.0599
7 | CATGGG | 0.477 ± 0.0485
8 | ATACTA | 2.04 ± 0.115
9 | ATTGCG | 0.438 ± 0.0111
10 | TATCAA | 2.32 ± 0.148
11 | GGAGTA | 0.898 ± 0.0231
12 | ATCAAT | 2.28 ± 0.171
13 | CGAAAG | 0.614 ± 0.0288
14 | AGAATC | 1.3 ± 0.1
15 | AGGGAG | 0.59 ± 0.0373
16 | ACCTCA | 0.854 ± 0.0441
17 | ATTCAG | 1.31 ± 0.0442
18 | CTGTAC | 0.751 ± 0.0338
19 | GACGAA | 0.609 ± 0.00641
20 | AATAGC | 1 ± 0.0454

Row | Sequence | binding signal [fold-change vs cycle 0]
21 | CCTCTC | 0.497 ± 0.0203
22 | CAAGTG | 0.7915 ± 0.00346
23 | GTCAAC | 0.711 ± 0.0163
24 | TATAAA | 3.97 ± 0.451
25 | TCTAAA | 1.79 ± 0.0986
26 | AGTGGA | 0.862 ± 0.03
27 | ACAAGT | 1.24 ± 0.0226
28 | AGAAGC | 0.652 ± 0.0323
29 | CCTACG | 0.357 ± 0.0238
30 | GCATGA | 0.7 ± 0.0187
31 | GTGTGA | 0.748 ± 0.0198
32 | AAGTTG | 1.18 ± 0.062
33 | GGTTCA | 0.788 ± 0.0387
34 | CATGAG | 0.884 ± 0.0345
35 | CACTGG | 0.426 ± 0.00956
36 | GGTTAA | 1.23 ± 0.0345
37 | ACCCGA | 0.382 ± 0.00644
38 | CATTGC | 0.645 ± 0.0305
39 | AAGGGG | 0.527 ± 0.0535
40 | ACTCCG | 0.4 ± 0.00858

Each sequence was assayed against T2, SALL4 ZFC4 R900W (HT-SELEX) (Mus musculus, UniProt Q8BX22 870-940, R900W) (assay: HT-SELEX; high values mean tight binding). Conditions: protein: recombinant; vector His6-GST; dsDNA, one strand shown.
T2 sequence: T1 sequence with R31W
In short: as §1

Row | Sequence | binding signal [fold-change vs cycle 0]
41 | AACGTG | 0.827 ± 0.0416
42 | CTTAAA | 1.87 ± 0.112
43 | AGCCAA | 0.55 ± 0.00629
44 | ATTGGG | 0.818 ± 0.0162
45 | AATGCG | 0.473 ± 0.0206
46 | AACGAA | 1.28 ± 0.0641
47 | CATGGG | 0.543 ± 0.0349
48 | ATACTA | 2.07 ± 0.172
49 | ATTGCG | 0.47 ± 0.0102
50 | TATCAA | 2 ± 0.128
51 | GGAGTA | 0.991 ± 0.0565
52 | ATCAAT | 2.07 ± 0.0713
53 | CGAAAG | 0.735 ± 0.037
54 | AGAATC | 1.47 ± 0.0816
55 | AGGGAG | 0.667 ± 0.0517
56 | ACCTCA | 0.976 ± 0.0441
57 | ATTCAG | 1.44 ± 0.0342
58 | CTGTAC | 0.874 ± 0.0496
59 | GACGAA | 0.72 ± 0.0219
60 | AATAGC | 1.07 ± 0.0474

Row | Sequence | binding signal [fold-change vs cycle 0]
61 | CCTCTC | 0.586 ± 0.028
62 | CAAGTG | 0.902 ± 0.026
63 | GTCAAC | 0.867 ± 0.00955
64 | TATAAA | 2.53 ± 0.209
65 | TCTAAA | 1.85 ± 0.144
66 | AGTGGA | 0.954 ± 0.0352
67 | ACAAGT | 1.4 ± 0.0269
68 | AGAAGC | 0.745 ± 0.0224
69 | CCTACG | 0.443 ± 0.0174
70 | GCATGA | 0.753 ± 0.0226
71 | GTGTGA | 0.881 ± 0.0312
72 | AAGTTG | 1.32 ± 0.0296
73 | GGTTCA | 0.916 ± 0.0428
74 | CATGAG | 0.992 ± 0.0188
75 | CACTGG | 0.508 ± 0.0154
76 | GGTTAA | 1.4 ± 0.0959
77 | ACCCGA | 0.46 ± 0.0102
78 | CATTGC | 0.712 ± 0.0136
79 | AAGGGG | 0.628 ± 0.0342
80 | ACTCCG | 0.466 ± 0.0288

Each sequence was assayed against T3, SALL4 ZFC4 G921D (HT-SELEX) (Mus musculus, UniProt Q8BX22 870-940, G921D) (assay: HT-SELEX; high values mean tight binding). Conditions: protein: recombinant; vector His6-GST; dsDNA, one strand shown.
T3 sequence: T1 sequence with G52D
In short: as §1

Row | Sequence | binding signal [fold-change vs cycle 0]
81 | AACGTG | 0.87 ± 0.0436
82 | CTTAAA | 1.65 ± 0.165
83 | AGCCAA | 0.698 ± 0.0739
84 | ATTGGG | 0.856 ± 0.0353
85 | AATGCG | 0.61 ± 0.0401
86 | AACGAA | 1.24 ± 0.054
87 | CATGGG | 0.645 ± 0.0616
88 | ATACTA | 1.84 ± 0.179
89 | ATTGCG | 0.614 ± 0.0595
90 | TATCAA | 1.87 ± 0.178
91 | GGAGTA | 1.01 ± 0.0114
92 | ATCAAT | 1.9 ± 0.133
93 | CGAAAG | 0.79 ± 0.0572
94 | AGAATC | 1.41 ± 0.128
95 | AGGGAG | 0.737 ± 0.0368
96 | ACCTCA | 1.04 ± 0.0599
97 | ATTCAG | 1.36 ± 0.0925
98 | CTGTAC | 0.911 ± 0.0674
99 | GACGAA | 0.7905 ± 0.00753
100 | AATAGC | 1.11 ± 0.00486

Row | Sequence | binding signal [fold-change vs cycle 0]
101 | CCTCTC | 0.687 ± 0.045
102 | CAAGTG | 0.944 ± 0.0555
103 | GTCAAC | 0.934 ± 0.0287
104 | TATAAA | 2.14 ± 0.302
105 | TCTAAA | 1.67 ± 0.161
106 | AGTGGA | 0.964 ± 0.0435
107 | ACAAGT | 1.35 ± 0.0304
108 | AGAAGC | 0.845 ± 0.0201
109 | CCTACG | 0.524 ± 0.0668
110 | GCATGA | 0.824 ± 0.0395
111 | GTGTGA | 0.9 ± 0.0278
112 | AAGTTG | 1.29 ± 0.0737
113 | GGTTCA | 0.966 ± 0.0244
114 | CATGAG | 1.03 ± 0.0481
115 | CACTGG | 0.615 ± 0.0147
116 | GGTTAA | 1.3 ± 0.0896
117 | ACCCGA | 0.576 ± 0.0588
118 | CATTGC | 0.825 ± 0.0379
119 | AAGGGG | 0.657 ± 0.0321
120 | ACTCCG | 0.594 ± 0.0678
